Experimental data as given in PubChem BioAssay (Tox21).
Inconclusive results are not listed. The source made the active and inactive calls. Unless noted, the call rests on the fitted dose curve; in most records, active means well fitted curve in the direction sought with a large enough effect in the repeat runs; inconclusive means weak or mixed curves; inactive means no such curve, though single readings can be large; an effect the other way counts as inactive or inconclusive.

Assays:
[1] = qHTS assay to identify small molecule antagonists of the glucocorticoid receptor (GR) signaling pathway - cell viability counter screen (AID 720693); further: nearly all actives have a fitted effect of over 55% in size
[2] = qHTS assay for identifying genotoxic compounds that show differential cytotoxicity against isogenic chicken DT40 cell lines with known DNA damage response pathways - Rev3 mutant cell line (AID 743014); further: nearly all actives have a fitted effect of over 55% in size; further: potency means the concentration at half of the fitted maximal effect
[3] = qHTS assay for identifying genotoxic compounds that show differential cytotoxicity against isogenic chicken DT40 cell lines with known DNA damage response pathways - Rad54/Ku70 mutant cell line (AID 743015); further: nearly all actives have a fitted effect of over 60% in size; further: potency means the concentration at half of the fitted maximal effect
[4] = qHTS assay to identify small molecule antagonists of the androgen receptor (AR) signaling pathway - cell viability counter screen (AID 743033; further: nearly all actives have a fitted effect of over 45% in size)
[5] = qHTS assay to identify small molecule antagonists of the androgen receptor (AR) signaling pathway using the MDA cell line - cell viability counter screen (AID 743041; further: nearly all actives have a fitted effect of over 45% in size; further: potency means the concentration at half of the fitted maximal effect)
Outline: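 Same-well cytotoxicity was assessed by CellTiter-Fluor in MDA-kb2 AR-luc cells after 16 h of compound treatment under R1881 agonism.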

[6] = qHTS assay to identify small molecule antagonists of the thyroid receptor (TR) signaling pathway - cell viability counter screen (AID 743064); further: nearly all actives have a fitted effect of over 50% in size; further: potency means the concentration at half of the fitted maximal effect
Outline: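 In rat pituitary GH3.TRE-Luc reporter cells co-exposed to compound and 1 nM T3 for 23.5 h, cytotoxicity was assessed with CellTiter-Fluor in the same wells, read by fluorescence.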

[7] = qHTS assay to identify small molecule antagonists of the thyroid receptor (TR) signaling pathway (AID 743065); further: nearly all actives have a fitted effect of over 55% in size; further: potency means the concentration at half of the fitted maximal effect
Outline: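 GH3.TRE-Luc rat pituitary cells (two TREs driving luciferase) were dosed with compound, then stimulated with 1 nM T3 (final) for 23.5 h at 37 C. ONE-Glo luminescence was the read-out, with CellTiter-Fluor fluorescence as the cytotoxicity counter-screen.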

[8] = tested on: thyroid hormone receptor (rat, GH3 cells); experiment: qHTS assay to identify small molecule agonists of the thyroid receptor (TR) signaling pathway (AID 743066; calls by dose curve)
[9] = qHTS assay to identify small molecule antagonists of the estrogen receptor alpha (ER-alpha) signaling pathway - cell viability counter screen (AID 743074; calls by dose curve;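 further: HEK293 cells carrying ER-alpha-UAS-bla reporter stimulated with 17beta-estradiol; nearly all actives have a fitted effect of over 45% in size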; further: potency means the concentration at half of the fitted maximal effect)
[10] = qHTS assay to identify small molecule antagonists of the estrogen receptor alpha (ER-alpha) signaling pathway using the BG1 cell line - cell viability counter screen (AID 743081);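 further: compound given together with 17beta-estradiol as the ER stimulus; nearly all actives have a fitted effect of over 45% in size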; further: potency means the concentration at half of the fitted maximal effect
[11] = biological target: Aromatase (Homo sapiens) (UniProt P11511); experiment: qHTS assay to identify aromatase inhibitors (AID 743083); further: nearly all actives have a fitted effect of over 55% in size; further: potency means the concentration at half of the fitted maximal effect
[12] = biological target: Androgen receptor (Homo sapiens) (UniProt P10275); experiment: qHTS assay to identify small molecule antagonists of the androgen receptor (AR) signaling pathway (AID 743035; active means well fitted inhibition curve with a large enough effect in the signal ratio in the repeat runs, not every such curve was filed as active; the % refers to the signal ratio; further: potency means the concentration at half of the fitted maximal effect)
Outline: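 Cell line: GeneBLAzer AR-UAS-bla GripTite (HEK293). Stimulus: R1881 added after compound. Exposure: 16 h, 37C, 5% CO2. Readout: LiveBLAzer B/G FRET fluorescence after 2 h at room temperature.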

[13] = biological target: Androgen receptor (Homo sapiens) (UniProt P10275); experiment: qHTS assay to identify small molecule agonists of the androgen receptor (AR) signaling pathway (AID 743036; active means well fitted activation curve with a large enough effect in the signal ratio in the repeat runs, with a control signal flat, not every such curve was filed as active; the % refers to the signal ratio; further: potency means the concentration at half of the fitted maximal effect)
Outline: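 Cell-based FRET reporter assay: HEK293 line with a UAS-beta-lactamase construct, compounds added in DMSO, 16 h exposure at 37C, then 2 h substrate step at room temperature and fluorescence intensity read.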

[14] = biological target: Androgen receptor (Homo sapiens) (UniProt P10275); experiment: qHTS assay to identify small molecule agonists of the androgen receptor (AR) signaling pathway using the MDA cell line (AID 743040; further: nearly all actives have a fitted effect of over 20% in size)
Outline: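 Human breast carcinoma MDA-kb2 reporter cells (MMTV-luc, AR/GR elements) were treated for 16 h at 37C in 0% CO2 following a 5 h settling period. Signal was quantified by ONE-Glo luminescence.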

[15] = biological target: Androgen receptor (Homo sapiens) (UniProt P10275); experiment: qHTS assay to identify small molecule antagonists of the androgen receptor (AR) signaling pathway using the MDA cell line (AID 743042; further: nearly all actives have a fitted effect of over 55% in size)
Outline: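 MDA-kb2 breast carcinoma cells carrying MMTV-luciferase (AR/GR responsive) were co-treated with compounds and the agonist R1881 for 16 h at 37C. Inhibition read as ONE-Glo luminescence; CellTiter-Fluor fluorescence measured in parallel for cytotoxicity.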

[16] = biological target: Estrogen receptor (Homo sapiens) (UniProt P03372); experiment: qHTS assay to identify small molecule agonists of the estrogen receptor alpha (ER-alpha) signaling pathway (AID 743075; calls by dose curve;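 further: HEK293 GripTite cells with ER-alpha and UAS-driven beta-lactamase reporter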)
[17] = biological target: Estrogen receptor (Homo sapiens) (UniProt P03372); experiment: qHTS assay to identify small molecule agonists of the estrogen receptor alpha (ER-alpha) signaling pathway using the BG1 cell line (AID 743079); further: nearly all actives have a fitted effect of over 20% in size
[18] = biological target: Estrogen receptor (Homo sapiens) (UniProt P03372); experiment: qHTS assay to identify small molecule antagonists of the estrogen receptor alpha (ER-alpha) signaling pathway (AID 743069; active means well fitted curve in the direction sought with a large enough effect in the signal ratio in the repeat runs, not every such curve was filed as active; the % refers to the signal ratio)
Outline: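 Reporter cells (ER-alpha-bla, HEK293 background) are conditioned overnight in stripped-serum medium (2% charcoal-stripped FBS). Compound and 17beta-estradiol exposure runs 18 hr at 37C, 5% CO2.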

[19] = qHTS assay to identify small molecule antagonists of the estrogen receptor alpha (ER-alpha) signaling pathway using the BG1 cell line (AID 743080; calls by dose curve;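 further: BG1 cells stimulated with 17beta-estradiol alongside compound; series mostly up to about 70 µM; nearly all actives have a fitted effect of over 25% in size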)
Outline: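 BG1-Luc-4E2 cells (endogenous full-length ER-alpha, 4xERE luciferase) hormone-starved 5 days in charcoal-stripped FBS, plated 4,000/well for 24 h, then compound plus 17beta-estradiol for 21.5 h at 37 C; ONE-Glo luminescence read.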

[20] = qHTS assay for identifying genotoxic compounds that show differential cytotoxicity against isogenic chicken DT40 cell lines with known DNA damage response pathways - wild type cell line (AID 743012); further: nearly all actives have a fitted effect of over 60% in size; further: potency means the concentration at half of the fitted maximal effect
Outline: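 Quantitative HTS on parental DT40 cells: 40 h compound treatment at 37 C/5% CO2, with viability then determined by CellTiter-Glo luminescence. Values serve as the DNA repair-proficient reference for differential cytotoxicity.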

Measured: Potency

Chain of Estrogen receptor (Homo sapiens) (P03372 whole entry, looked up): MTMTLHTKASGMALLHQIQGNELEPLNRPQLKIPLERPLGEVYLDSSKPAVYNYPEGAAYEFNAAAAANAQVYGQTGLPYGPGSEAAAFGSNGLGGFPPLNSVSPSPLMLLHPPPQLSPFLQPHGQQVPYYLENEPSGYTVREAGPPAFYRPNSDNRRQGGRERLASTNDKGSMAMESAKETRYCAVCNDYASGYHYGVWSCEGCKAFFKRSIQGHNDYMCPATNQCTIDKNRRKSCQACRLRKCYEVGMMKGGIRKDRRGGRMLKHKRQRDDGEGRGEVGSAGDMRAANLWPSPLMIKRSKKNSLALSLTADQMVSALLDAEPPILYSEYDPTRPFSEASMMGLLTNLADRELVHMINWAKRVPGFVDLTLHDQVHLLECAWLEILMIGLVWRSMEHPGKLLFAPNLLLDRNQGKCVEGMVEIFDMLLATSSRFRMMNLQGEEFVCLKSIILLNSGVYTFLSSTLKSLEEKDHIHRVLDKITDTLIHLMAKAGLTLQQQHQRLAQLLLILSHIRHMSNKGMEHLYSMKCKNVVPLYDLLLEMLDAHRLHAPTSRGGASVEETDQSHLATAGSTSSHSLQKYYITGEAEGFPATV
Chain of Androgen receptor (Homo sapiens) (P10275 whole entry, looked up): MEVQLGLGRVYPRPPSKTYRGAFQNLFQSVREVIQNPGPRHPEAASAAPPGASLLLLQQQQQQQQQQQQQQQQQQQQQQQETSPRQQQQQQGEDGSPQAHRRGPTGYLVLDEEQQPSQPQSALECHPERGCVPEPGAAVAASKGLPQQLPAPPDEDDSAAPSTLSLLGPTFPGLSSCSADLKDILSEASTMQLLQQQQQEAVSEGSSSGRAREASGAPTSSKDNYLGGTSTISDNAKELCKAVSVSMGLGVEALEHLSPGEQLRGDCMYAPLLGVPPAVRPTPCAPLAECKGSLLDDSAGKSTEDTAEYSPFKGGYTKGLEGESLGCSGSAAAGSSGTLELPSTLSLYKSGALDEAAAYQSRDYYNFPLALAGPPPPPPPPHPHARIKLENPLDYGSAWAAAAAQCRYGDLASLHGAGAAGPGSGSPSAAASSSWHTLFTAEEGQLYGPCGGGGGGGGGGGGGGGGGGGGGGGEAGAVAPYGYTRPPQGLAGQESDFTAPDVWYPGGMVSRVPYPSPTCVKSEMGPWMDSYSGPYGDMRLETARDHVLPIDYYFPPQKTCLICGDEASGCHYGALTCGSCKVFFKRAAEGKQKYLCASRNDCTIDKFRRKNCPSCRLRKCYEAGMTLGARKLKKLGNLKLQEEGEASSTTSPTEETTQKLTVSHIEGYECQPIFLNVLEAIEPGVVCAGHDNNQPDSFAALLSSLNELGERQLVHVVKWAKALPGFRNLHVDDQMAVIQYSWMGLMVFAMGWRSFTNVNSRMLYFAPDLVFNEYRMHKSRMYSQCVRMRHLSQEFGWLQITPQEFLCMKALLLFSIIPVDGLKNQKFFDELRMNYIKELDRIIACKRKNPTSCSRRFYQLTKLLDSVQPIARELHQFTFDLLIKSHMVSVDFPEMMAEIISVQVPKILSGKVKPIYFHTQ
Chain of Aromatase (Homo sapiens) (P11511 whole entry, looked up): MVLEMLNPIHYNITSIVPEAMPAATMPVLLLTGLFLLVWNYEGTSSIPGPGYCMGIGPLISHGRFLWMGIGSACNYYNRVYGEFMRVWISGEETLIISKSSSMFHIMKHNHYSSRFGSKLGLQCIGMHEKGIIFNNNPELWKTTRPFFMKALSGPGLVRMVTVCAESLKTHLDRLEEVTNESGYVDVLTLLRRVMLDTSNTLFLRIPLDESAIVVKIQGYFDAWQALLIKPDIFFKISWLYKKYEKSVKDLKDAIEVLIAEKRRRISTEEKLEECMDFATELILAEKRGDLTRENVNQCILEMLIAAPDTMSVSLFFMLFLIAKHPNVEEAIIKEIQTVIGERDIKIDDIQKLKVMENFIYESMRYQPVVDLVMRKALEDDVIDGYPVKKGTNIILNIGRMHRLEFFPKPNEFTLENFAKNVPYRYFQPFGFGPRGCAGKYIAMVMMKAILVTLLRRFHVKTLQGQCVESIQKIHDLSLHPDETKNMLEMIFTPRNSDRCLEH

N[C@@H](Cc1ccc(O)c(O)c1)C(=O)O
inactive: [1] | [2] | [3] | [4] | [5] | [6] | [7] | [8] | [9] | [10] | [11]

CCOC(=O)[C@H](CCc1ccccc1)N[C@@H](C)C(=O)N1[C@H](C(=O)O)C[C@H]2CCCC[C@@H]21
inactive: [1] | [2] | [4] | [12] | [13] | [14] | [5] | [15] | [6] | [7] | [8] | [9] | [10] | [11]

O=C(O)c1cc(=O)c2c3nc4ccccc4oc-3cc(=O)c2[nH]1
inactive: [1] | [2] | [4] | [6] | [7] | [8] | [9] | [10] | [11]

C[C@@H]1C[C@H]2[C@@H]3C[C@H](F)C4=CC(=O)C=C[C@]4(C)[C@@]3(Cl)[C@@H](O)C[C@]2(C)[C@H]1C(=O)COC(=O)C(C)(C)C
inactive: [1] | [3] | [4] | [5] | [6] | [7] | [8] | [9] | [16] | [17] | [10] | [11]

CC(C)=CCC/C(C)=C/CC/C(C)=C/CC/C=C(\C)CC/C=C(\C)CCC=C(C)C
inactive: [1] | [3] | [4] | [5] | [6] | [8] | [18] | [9] | [16] | [17] | [10] | [11]

C[C@H](NCCc1ccc(O)cc1)[C@H](O)c1ccc(O)cc1
inactive: [1] | [3] | [4] | [5] | [6] | [7] | [8] | [18] | [9] | [16] | [17] | [19] | [10] | [11]

Cc1cn([C@H]2C[C@H](O)[C@@H](CO)O2)c(=O)[nH]c1=O
inactive: [1] | [3] | [5] | [18] | [9] | [16] | [17] | [10] | [11]

Cc1cc(N)c2ccccc2[n+]1CCCCCCCCCC[n+]1c(C)cc(N)c2ccccc21
inactive: [1] | [8] | [16]
active: [2] 2.54 µM | [3] 2.85 µM | [5] 7.49 µM | [7] 11.4 µM | [9] 8.11 µM

O=C(O)Cc1nn(Cc2ccc(Br)cc2F)c(=O)c2ccccc12
inactive: [1] | [2] | [4] | [12] | [13] | [14] | [5] | [15] | [7] | [8] | [18] | [9] | [16] | [17] | [19] | [10] | [11]

CC(C)CCC[C@@H](C)[C@H]1CC[C@H]2[C@@H]3CC[C@@H]4C[C@H](O)CC[C@]4(C)[C@H]3CC[C@]12C
inactive: [1] | [3] | [4] | [5] | [7] | [8] | [18] | [9] | [16] | [17] | [19] | [10] | [11]

CCN(CC)C(=O)[C@]1(c2ccccc2)C[C@@H]1CN
inactive: [1] | [3] | [5] | [7] | [8] | [9] | [10]

O=S(=O)(O)CC(S)CS (configuration not stated)
active: [3] 3.76 µM
inactive: [1] | [4] | [12] | [14] | [5] | [15] | [8] | [9] | [10] | [11]

CN1C(C(=O)Nc2ccccn2)C(=O)c2sc(Cl)cc2S1(=O)=O (configuration not stated)
inactive: [1] | [3] | [4] | [5] | [8] | [18] | [9] | [16] | [17] | [19] | [11]

CCCCC/C=C\C=C\C(=O)OCC
active: [20] 12.7 µM | [2] 16 µM | [6] 31.9 µM
inactive: [9] | [16] | [17] | [10]

CN1CCN(CCCN2c3ccccc3Sc3ccc(C(F)(F)F)cc32)CC1
active: [20] 5.31 µM | [2] 2.11 µM | [3] 5.31 µM | [6] 10.6 µM | [7] 9.44 µM | [11] 26.6 µM
inactive: [8] | [10]

CCCn1c(=O)[nH]c(=O)c2[nH]cnc21
inactive: [20] | [2] | [4] | [5] | [9] | [10]

CCCC(=O)c1cc(O)c(O)cc1O
inactive: [14] | [15] | [8] | [18] | [16] | [17] | [19]
active: [20] 24.3 µM | [2] 29.8 µM | [3] 45 µM | [7] 61.1 µM | [10] 61.1 µM

COc1cc(NS(C)(=O)=O)ccc1Nc1c2ccccc2nc2ccccc12
active: [20] 0.0596 µM | [2] 0.0668 µM | [3] 0.0084 µM | [12] 0.601 µM | [13] 10.7 µM | [6] 0.188 µM | [7] 0.596 µM | [11] 26.6 µM
inactive: [14] | [5] | [9]

CNCC(=O)N[C@@H](CCCN=C(N)N)C(=O)N[C@H](C(=O)N[C@@H](Cc1ccc(O)cc1)C(=O)N[C@H](C(=O)N[C@@H](Cc1cnc[nH]1)C(=O)N1CCC[C@H]1C(=O)N[C@@H](C)C(=O)O)C(C)C)C(C)C
inactive: [20] | [2] | [4] | [5] | [6] | [7] | [8] | [9] | [10] | [11]
